# HT1080 IDH1KD tx: toxicity to HT-1080 IDH1 knockdown cells (counter line) | HT-1080 IDH1 knockdown viability, ATP luminescence, 48 h | Potency, µM (doses to about 46.1 µM), without a hit: at the top dose activity, negative = toxicity, hits mostly cytotoxic | 2% of 360,000 active | AID 686971;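 further: 0% = DMSO wells and -100% = cell-free medium wells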
#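 Luminescent ATP read-out (CellTiter-Glo, 10 min at room temperature) after 48 h compound exposure at 37 °C gave viability of IDH1-knockdown HT-1080 cells. Activity was normalised to DMSO and cell-free wells, then fitted as concentration-response curves.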
# KB-V1 MDR tox: KB-V1 MDR subline cytotoxicity; KB-V1 MDR cells viability, CellTiter-Glo, 72 h; Potency, µM (doses to about 46.1 µM), hits mostly cytotoxic; 3.4% of 400,000 active; further: nearly all actives have a fitted effect of over 60% in size
#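 Potencies derive from concentration-effect curves fitted to normalized luminescence (CellTiter-Glo) of KB-V1 cells treated for 72 h at 37 degrees C in phenol-red-free DMEM containing 10% FBS.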
# KB-3-1 tox: KB-3-1 parental cell cytotoxicity; KB-3-1 viability, CellTiter-Glo ATP luminescence, 72 h; Potency, µM (highest dose often 46.1 µM), usual class: cytotoxic; 1.4% of 400,000 active; AID 1347075; further: nearly all actives have a fitted effect of over 60% in size
#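 72 h, 37 °C compound treatment of KB-3-1 parental cells; CellTiter-Glo added, 10 min, luminescence read. Data corrected against DMSO-only plates and normalized before curve fitting.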
# TDP1 cell noCPT: qHTS for Inhibitors of human tyrosyl-DNA phosphodiesterase 1 (TDP1): qHTS in cells in absence of CPT | 15% of 420,000 active | Potency, µM (highest dose often 46.2 µM), for inactives: top-dose activity change, negative = growth inhibition, most hits filed as inhibitors | DT40 Tdp1-/- hTDP1 cells, no CPT, ATP luminescence, 48 h; further: nearly all actives have a fitted effect of over 55% in size
#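 Chicken DT40 Tdp1-/- cells stably complemented with human TDP1 were seeded at 400 cells/well with DMSO in place of 20 nM camptothecin. After compound pinning, cells grew at least 48 hr at 37 °C; viability read by CellTiter-Glo luminescence.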
# TDP1 cell CPT: DT40-hTDP1 cell growth loss with CPT. chicken DT40 Tdp1-/-;hTDP1 cells + 20 nM CPT, ATP luminescence, 48 h. Potency, µM (series often up to 46.2 µM), without a hit: top-dose activity change, negative = growth inhibition, most hits filed as inhibitors. 12% of 420,000 active. AID 686979; further: nearly all actives have a fitted effect of over 55% in size
#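 Chicken DT40 Tdp1-/- cells stably complemented with human TDP1 were seeded at 400 cells/well in medium containing 20 nM camptothecin, exposed to pin-transferred compounds, and grown at 37 °C for at least 48 hr. Viability was read as ATP luminescence.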
# HT1080NT lethal: kills 2HG-producing HT-1080-NT fibrosarcoma cells | 1.6% of 360,000 active | Potency, µM (series often up to 46.1 µM), inactives show at the top dose activity, negative = less viability, hits mostly cytotoxic | HT-1080-NT fibrosarcoma viability, CellTiter-Glo ATP luminescence, 48 h;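 further: NT is the 2HG producing partner of a matched IDH1 knockdown line; 0% = DMSO-treated cells and -100% = media-only wells without cells; nearly all actives have a fitted effect of over 55% in size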
#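 Viability by CellTiter-Glo luminescence after 48 h compound exposure at 37C of HT-1080-NT cells (750/well, RPMI, 5% FBS). % activity scaled between DMSO wells and medium-only wells, then curve-fitted and categorized by curve class.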
# Starred values were filed as active, the others as inactive; i = inactive; u = inconclusive; x = no result shown. Compounds with a hit are over-represented: about 19% of the library has one in this group of screens. The call rests on the fitted dose curve; in most records, active means well fitted curve in the direction sought with a large enough effect; inconclusive means small, poorly fitted or top-dose-only effect, or another doubt; inactive means no such curve, though single readings can be large; an effect the other way counts as inactive or inconclusive. Unless noted, on the % scale 0 is the no-effect control and ±100 the full control effect; potency means the concentration at half of the fitted maximal effect.
SMILES,HT1080 IDH1KD tx,KB-V1 MDR tox,KB-3-1 tox,TDP1 cell noCPT,TDP1 cell CPT,HT1080NT lethal
O=C(c1cnn2c(C(F)F)cc(-c3ccccc3)nc12)N1CCN(Cc2ccc3c(c2)OCO3)CC1,u,i,i,26µM*,u,-14%
COC(=O)c1ccc(N2C(c3cccc(OC)c3)=Cc3ccc(F)cc3C2c2c(C)[nH]c3ccccc23)cc1 (stereo not drawn),u,i,i,u,23µM*,u
O=C(COc1ccc(F)cc1Cl)N(Cc1nnc(-c2ccccc2Cl)o1)C1CC1,-5%,u,i,16µM*,-29%,1%
CC(=O)Nc1cccc(-c2ccnc3c2CC(C(=O)NCc2cccs2)O3)c1 (stereo not drawn),0.65µM*,i,5.8µM*,0.65µM*,0.92µM*,u
S=C(NCc1ccncc1)Nc1cccc(Cl)c1,-2%,u,i,-15%,-8%,1%
COCCCNc1ncnc2sc(C(=O)N3CCOCC3)c(C)c12,x,x,x,-9%,11%,x
C=CCN(c1ccccc1)S(=O)(=O)c1cccc(C(=O)N2CC(C)CC(C)C2)c1 (stereo not drawn),u,7.3µM*,u,3.7µM*,9.2µM*,-24%
COc1ccc(-c2cc(C)no2)cc1S(=O)(=O)NC(C)C,x,i,i,-4%,-6%,x
NS(=O)(=O)c1ccc(CCNC(=O)/C=C/c2cccc([N+](=O)[O-])c2)cc1,-2%,i,i,u,u,1%
COc1ccc(C=CC(=O)c2ccc(OC)c(OC)c2)cc1O,21µM*,u,u,18µM*,15µM*,-11%
CC(C)(C)c1ccc(C(=O)CCCSC2=C(C#N)C(c3ccco3)C3=C(CCCC3=O)N2)cc1 (stereo not drawn),-19%,10µM*,u,9.2µM*,16µM*,u
O=C(/C=C\c1cccs1)c1c(O)ccc2ccc(=O)oc12,23µM*,i,u,u,u,u
CCOC(=O)C1=C(c2ccccc2)NC(N)=NC1c1ccc(OCc2ccc(Cl)cc2)c(OC)c1 (stereo not drawn),-6%,i,u,u,23µM*,6%
Cc1ccc(NC(=O)CSC(C)c2nc3ccccc3c(=O)[nH]2)cc1 (stereo not drawn),12%,i,i,-22%,-15%,-2%
CCOC(=O)c1cnn(-c2cccc(Cl)c2)c1C1CCN(C(=O)OC(C)(C)C)CC1,x,u,u,u,23µM*,x
CCc1cc2c(=O)c(-c3ccc4c(c3)OCCO4)coc2cc1OC(=O)c1ccco1,-30%,u,i,21µM*,u,u
O=C(Nc1ccccc1)Nc1n[nH]c2nnc(-c3ccccc3)c(-c3ccccc3)c12,u,u,i,16µM*,u,u
COc1cccc(NC(=O)CSc2nc3c([nH]c4ccccc43)c(=O)n2-c2cc(C)cc(C)c2)c1,x,x,x,12%,1%,x
Clc1ccc(/C=N\Nc2ccccc2)cc1,u,i,i,-26%,-19%,u
CCN(Cc1ccccc1)C(=O)COC(=O)c1cnc(C)cn1,-2%,i,i,0%,-6%,1%
Nn1c(COc2cccc(Cl)c2)nc2ccccc2c1=O,-1%,i,i,-12%,4%,0%
COc1ccccc1N1CCN(c2ncnc3n[nH]c(Br)c23)CC1,18µM*,u,u,u,u,u
CCCNC(=O)CSc1nc2nc(C)c(Cc3ccccc3Cl)c(C)n2n1,x,i,i,u,u,x
Cc1cccc(-c2c3c(=O)n(C)c(=O)n(C)c3c3c(C)nc4ccccc4n23)c1,x,i,i,6.5µM*,u,x
Cc1ccc(S(=O)(=O)N(CC(=O)N2CCN(c3ccccc3F)CC2)C2CCCCC2)cc1,-11%,4.6µM*,u,u,u,-1%
SMILES,HT1080 IDH1KD tx,KB-V1 MDR tox,KB-3-1 tox,TDP1 cell noCPT,TDP1 cell CPT,HT1080NT lethal
O=S(=O)(c1ccc(Br)cc1)c1nc(-c2ccco2)oc1SCc1ccccc1Cl,x,i,u,u,16µM*,x
CCCCCC(=O)N1CC2(C)CN(C(=O)CCCCC)CC(C)(C1)C2=O,5%,u,i,u,u,8%
CCN(CC)C(=O)[C@H]1CC(CC(=O)NC/C=C(\C)CCC=C(C)C)C(=O)N2CCc3c([nH]c4ccccc34)[C@]12C (stereo partly drawn),2%,i,i,u,23µM*,6%
COc1ccc(-c2csc3nc(C)nc(N4CCC(C)CC4)c23)cc1OC,u,u,u,18µM*,21µM*,18µM*
CCN1CCN(C(=O)c2cnn(-c3cccc(Cl)c3)c2C2CCN(C(=O)OC(C)(C)C)CC2)CC1,x,i,i,u,-23%,x
Cc1ccc(C)c(N2CCN(C(=O)c3ccc4c(=O)n(CCc5ccccc5)c(=O)[nH]c4c3)CC2)c1,x,i,i,16µM*,21µM*,x
CCn1cnnc1SCC(=O)NCC1COc2ccccc2O1 (stereo not drawn),10%,i,i,1.8µM*,-2%,3%
CC(C)=CCN1CCN(Cc2cn[nH]c2C2CCCCC2)CC1CCO (stereo not drawn),14%,i,u,2%,6%,7%
O=C(Cn1c(=O)n2nc(-c3cccc(F)c3)nc2c2ccccc21)NCc1ccc(Cl)cc1,x,i,i,-4%,-2%,x
c1ccc(SSc2ccccn2)nc1,u,i,i,4.6µM*,2.9µM*,u
COc1ccccc1N1CCN(c2nc3ccc(C(=O)c4ccccc4)cc3n3c(C)nnc23)CC1,x,i,i,0%,-3%,x
CC(=O)NC(c1ccc(C)cc1)c1cc([N+](=O)[O-])c2cccnc2c1O (stereo not drawn),u,u,u,15µM*,5.8µM*,u
O=C(c1ccccc1)N1CCCC(C(=O)N2CCN(c3ccccc3)CC2)C1 (stereo not drawn),6%,i,i,u,u,8%
COc1ccc(NC(=O)C(=O)c2cn(CC(=O)N3CCCC3)c3ccccc23)cc1,0.37µM*,u,u,0.23µM*,0.41µM*,u
Cc1cccc(C)c1OCC(O)Cn1c2ccccc2c2ccccc21 (stereo not drawn),u,u,u,21µM*,u,-23%
O=C(Nc1ccc(Cl)cn1)c1cccc(S(=O)(=O)N2CCOCC2)c1,-3%,21µM*,i,-22%,-29%,0%

# Bioassay records as filed in PubChem.
